# Experimental data as given in PubChem BioAssay (EPA / NIEHS).
# Active and inactive are the calls of the source. Rule for the calls: active = hit-call score of the fitted dose curve at least 0.9, where 1 is the maximum; inconclusive = response in the unintended direction; inactive = score below 0.9.
# Test system: IYD (gene 389434)
# Assay: CCTE_GLTED_hIYD: CCTE's human Iodotyrosine Deiodinase (xIYD) Inhibition Assay, Great Lakes Toxicology and Ecology Division (GLTED) Lab (AID 2284317)
# Description: CCTE_GLTED_hIYD is a cell-free, single-readout assay that uses human iodotyrosine deiodinase (hIYD) enzyme produced with baculovirus-insect cell system. The assay is based on iodide release measured by the Sandell-Kolthoff method and is run in 96-well plate format with assay plates run in triplicate (n=3) with measurements taken at 3 hours after chemical dosing. Platewise-normalization was used based on positive control (3-Nitro-L-tyrosine, MNT) and negative/solvent controls (DMSO, NaOH).CCTE_GLTED_hIYD is the assay component measured from the CCTE_GLTED_hIYD assay. It measures substrate involved in regulation of catalytic activity using spectrophotometry. The assay measures the deiodination activity of human IYD on the substrate monoiodotyrosine (MIT). After 3h incubation of substrate, enzyme, and test chemical, the components are applied to a 96-well Dowex column. Free iodide is not retained by the column and is separated from interfering assay components. The free iodide is measured by the Sandell-Kolthoff reaction in which the rate of reduction of cerium (Ce+4 to Ce+3) by arsenic (As+3 to As+5) is increased by the presence of iodide. This is observed as the loss of yellow color in the reaction and the quantified by the change in absorbance at 420 nm. The change in reaction rate is proportional to the amount of iodide present.Data from the assay component CCTE_GLTED_hIYD was analyzed at the assay endpoint CCTE_GLTED_hIYD in the positive analysis fitting direction relative to DMSO as the negative control and baseline of activity. Using a type of enzyme reporter, loss-of-signal activity can be used to understand iodotyrosine deiodinase activity. To generalize the intended target to other relatable targets, this assay endpoint is annotated to the 'dehalogenase' intended target family, where the subfamily is 'iodotyrosine deiodinase'.
# Human thyroxine binding globulin (TBG) assay, developed at Great Lakes Toxicology and Ecology Division (GLTED) within the EPA's Center for Computational Toxicology and Exposure (CCTE), is designed to test the chemicals' ability to displace T4 from the TBG protein. The method used was largely based on Montano et al. (2012). This work describes the utilization of ANSA fluorescence when bound to the protein to approximate binding affinity of chemicals through a reduction of fluorescence when ANSA is displaced. This assay was conducted in 96-well plates with an incubation at 4C for 2 hours in a final volume of 200 uL. Final assay conditions included 0.0625 uM TBG, 0.6 uM ANSA, and 0.5% DMSO in 0.1 M phosphate buffer, pH=7.5.
Compound,outcome,AC50
COc1ccc(N=Nc2cc(C)c(N=Nc3ccc(S(=O)(=O)O)cc3)cc2OC)cc1,inactive,
O=C(Nc1ccc2c(O)c(N=Nc3ccc(N=Nc4ccc(S(=O)(=O)O)cc4)cc3)c(S(=O)(=O)O)cc2c1)c1ccccc1,,91.3 µM (active)
Nc1ccc(N)c2c1C(=O)c1ccccc1C2=O,inactive,
CCCCCCCCCCCCCC(=O)OCC(O)CO (centres undefined),,100 µM (active)
CC(C)CCCCCCCCCCCCCCC(=O)O,,40.8 µM (active)
Nc1ccc2cc(S(=O)(=O)O)cc(O)c2c1N=Nc1ccccc1C(F)(F)F,,100 µM (active)
Cc1ccc(S(=O)(=O)Oc2ccc(N=Nc3ccc(-c4ccc(N=Nc5c(O)ccc6cc(S(=O)(=O)O)cc(S(=O)(=O)O)c56)c(C)c4)cc3C)cc2)cc1,,44.4 µM (active)
CCCCCCCCCCCCCCN(CCO)CCO,,38.6 µM (active)
Oc1ccc2cc(SSc3ccc4cc(O)ccc4c3)ccc2c1,,56.9 µM (active)
COc1ccccc1N=Nc1c(S(=O)(=O)O)cc2cc(S(=O)(=O)O)cc(NC(C)=O)c2c1O,,94.8 µM (active)
CCCCC(CC)COC(=O)c1ccc(O)cc1 (centres undefined),,44.3 µM (active)
CCCCCCCCc1ccc(S(=O)(=O)O)cc1,,100 µM (active)
CCc1cc(Cc2cc(CC)cc(C(C)(C)C)c2O)c(O)c(C(C)(C)C)c1,,102 µM (active)
CCCCCCCCC=CCCCCCCCC1=NCCN1CCO,,66.2 µM (active)
